Test results published in PubChem BioAssay (NCATS).
Inconclusive results are not listed. Active and inactive are the calls of the source. Unless noted, calls come from the whole dose curve; as a rule, active = well fitted curve in the direction sought with a large enough effect; inconclusive = small, poorly fitted or top-dose-only effect, or another doubt; inactive = no such curve, though single readings can be large; an effect the other way counts as inactive or inconclusive.

Assays:
[1] = qHTS for Inhibitors of Plasmodium falciparum (DD2) proliferation (AID 504314); note: potency is the fitted concentration of half-maximal effect;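 for activity, negative = inhibition: parasite DNA measured by SYBR Green fluorescence after red cell lysis; plate controls were DMSO vehicle for no effect and artemisinin wells for full effect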
Method in brief: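 Quantitative HTS growth inhibition: SYBR Green I binding to parasite DNA after 72 h drug exposure of infected erythrocytes (0.3% parasitemia, 2.5% hematocrit). Signals normalized per plate to inhibitor and vehicle wells.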

[2] = qHTS for Inhibitors of Plasmodium falciparum (GB4) proliferation (AID 504315); note: nearly all actives have a fitted effect of over 50% in size; note: potency is the fitted concentration of half-maximal effect;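 for activity change, negative = inhibition: 0% = DMSO vehicle and -100% = 0.29 µM artemisinin control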
Method in brief: (§1)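 Erythrocytes infected with P. falciparum line (0.3% parasitemia, 2.5% hematocrit final) incubated with compounds 72 h at 37 °C, 5% CO2; SYBR Green lysis buffer added, fluorescence read next day. Normalized to 0.29 uM artemisinin and DMSO.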

[3] = qHTS for Inhibitors of Plasmodium falciparum (7G8) proliferation (AID 504316);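 note: series mostly up to about 6.7 µM; 0% = DMSO vehicle and -100% = 0.29 µM artemisinin full kill; nearly all actives have a fitted effect of over 65% in size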
Method in brief: as §1

[4] = qHTS for Inhibitors of Plasmodium falciparum (CP250) proliferation (AID 504320);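 note: plate controls were DMSO vehicle for no effect and 0.29 µM artemisinin control for full effect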
Method in brief: as §1

[5] = biological target: Atrial natriuretic peptide receptor 1 (Homo sapiens) (UniProt P16066); experiment: Natriuretic polypeptide receptor (hNpr1) antagonism - Pilot CMLD screen (AID 1347052; calls by dose curve;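 note: HEK293 cells with hNpr1 stimulated by hNppA peptide at 0.1 nM; cGMP level read as GloSensor luciferase luminescence after agonist stimulation; series mostly up to about 9.2 µM; % is set by controls: 0 for no effect and ±100 for the full control effect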)
[6] = qHTS for Inhibitors of Plasmodium falciparum (HB3) proliferation (AID 504318);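 note: 0% = DMSO vehicle and -100% = artemisinin control; nearly all actives have a fitted effect of over 60% in size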
Method in brief: as §1

[7] = biological target: Cytochrome P450 2C9 (Homo sapiens) (UniProt P11712); experiment: qHTS Assay for Inhibitors and Substrates of Cytochrome P450 2C9 (AID 883); note: % is set by controls: 0 for no effect and ±100 for the full control effect; nearly all actives have a fitted effect of over 60% in size
Method in brief: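 Signal: luciferase luminescence reporting luciferin produced by CYP2C9. Conditions: 10nM enzyme, Luciferin-H 100uM at KM, 25mM KPO4, 37C, 60 min NADPH-driven reaction. Reference: 57uM sulphaphenazole as 100% inhibition.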

[8] = biological target: Cytochrome P450 3A4 (Homo sapiens) (UniProt P08684); experiment: qHTS Assay for Activators of Cytochrome P450 3A4 (AID 885); note: nearly all actives have a fitted effect of over 65% in size
Method in brief: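 Steps: enzyme/substrate mix dispensed; compound added, 10 min RT; NADPH regeneration solution added, 60 min RT; luciferin detection buffer stops reaction; 20 min later luminescence measured.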

[9] = biological target: Cytochrome P450 2D6 (Homo sapiens) (UniProt P10635); experiment: qHTS Assay for Inhibitors and Substrates of Cytochrome P450 2D6 (AID 891); note: potency is the fitted concentration of half-maximal effect; nearly all actives have a fitted effect of over 60% in size
Method in brief: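 Human CYP2D6 (5 nM) with 30 uM Luciferin-ME EGE (at Km) in 100 mM KPO4, compound preincubated 10 min, then NADPH regeneration system for 60 min at room temperature. Luciferin read by luminescence; normalized to 1.43 uM quinidine.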

[10] = biological target: Cytochrome P450 2C19 (Homo sapiens) (UniProt P33261); experiment: qHTS Assay for Inhibitors and Substrates of Cytochrome P450 2C19 (AID 899); note: potency is the fitted concentration of half-maximal effect; nearly all actives have a fitted effect of over 60% in size
Method in brief: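 Signal comes from luciferase acting on luciferin released by CYP2C19-mediated hydroxylation of Luciferin-H EGE, 10uM (KM). Assay mix: 5nM enzyme, 50mM KPO4; 60 min at 37C with NADPH regeneration. Data normalized against 57uM ketoconazole.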

[11] = biological target: Cytochrome P450 3A4 (Homo sapiens) (UniProt P08684); experiment: qHTS Assay for Inhibitors and Substrates of Cytochrome P450 3A4 (AID 884); note: potency is the fitted concentration of half-maximal effect; nearly all actives have a fitted effect of over 50% in size
Method in brief: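 20 nM human CYP3A4 with 25 uM Luciferin-PPXE (at KM) in 200 mM KPO4, preincubated 10 min with compound; NADPH regeneration started a 60 min RT reaction. Luciferin detected by luminescence, normalized to 57 uM ketoconazole as full inhibition.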

Atrial natriuretic peptide receptor 1 (Homo sapiens), sequence (P16066 whole entry, looked up): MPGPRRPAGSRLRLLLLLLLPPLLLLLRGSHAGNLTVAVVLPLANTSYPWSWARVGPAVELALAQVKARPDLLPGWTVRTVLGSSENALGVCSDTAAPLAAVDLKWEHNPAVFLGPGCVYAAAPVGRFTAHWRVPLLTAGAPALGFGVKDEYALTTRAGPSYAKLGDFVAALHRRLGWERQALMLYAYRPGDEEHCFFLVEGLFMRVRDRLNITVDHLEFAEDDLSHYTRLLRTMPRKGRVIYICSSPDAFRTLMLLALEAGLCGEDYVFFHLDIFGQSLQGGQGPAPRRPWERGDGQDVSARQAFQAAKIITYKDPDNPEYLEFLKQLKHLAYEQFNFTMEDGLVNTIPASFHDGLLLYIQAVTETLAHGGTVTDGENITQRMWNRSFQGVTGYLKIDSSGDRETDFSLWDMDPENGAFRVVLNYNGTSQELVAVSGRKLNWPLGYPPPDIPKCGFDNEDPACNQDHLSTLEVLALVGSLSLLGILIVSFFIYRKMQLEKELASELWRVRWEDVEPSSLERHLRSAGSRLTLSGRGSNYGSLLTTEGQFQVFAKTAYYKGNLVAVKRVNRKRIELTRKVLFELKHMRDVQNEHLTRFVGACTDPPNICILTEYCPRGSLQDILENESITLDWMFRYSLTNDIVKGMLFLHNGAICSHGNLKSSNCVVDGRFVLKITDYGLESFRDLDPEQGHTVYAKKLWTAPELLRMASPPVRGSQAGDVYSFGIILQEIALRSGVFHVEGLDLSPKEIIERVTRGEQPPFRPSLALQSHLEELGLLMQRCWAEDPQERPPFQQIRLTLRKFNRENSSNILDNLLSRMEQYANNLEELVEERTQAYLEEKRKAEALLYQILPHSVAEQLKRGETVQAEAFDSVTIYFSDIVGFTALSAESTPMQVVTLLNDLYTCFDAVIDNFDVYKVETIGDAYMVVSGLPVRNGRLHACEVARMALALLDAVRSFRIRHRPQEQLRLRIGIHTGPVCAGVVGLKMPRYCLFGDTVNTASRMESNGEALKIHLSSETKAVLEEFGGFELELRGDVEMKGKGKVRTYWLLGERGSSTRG
Cytochrome P450 3A4 (Homo sapiens), sequence (P08684 whole entry, looked up): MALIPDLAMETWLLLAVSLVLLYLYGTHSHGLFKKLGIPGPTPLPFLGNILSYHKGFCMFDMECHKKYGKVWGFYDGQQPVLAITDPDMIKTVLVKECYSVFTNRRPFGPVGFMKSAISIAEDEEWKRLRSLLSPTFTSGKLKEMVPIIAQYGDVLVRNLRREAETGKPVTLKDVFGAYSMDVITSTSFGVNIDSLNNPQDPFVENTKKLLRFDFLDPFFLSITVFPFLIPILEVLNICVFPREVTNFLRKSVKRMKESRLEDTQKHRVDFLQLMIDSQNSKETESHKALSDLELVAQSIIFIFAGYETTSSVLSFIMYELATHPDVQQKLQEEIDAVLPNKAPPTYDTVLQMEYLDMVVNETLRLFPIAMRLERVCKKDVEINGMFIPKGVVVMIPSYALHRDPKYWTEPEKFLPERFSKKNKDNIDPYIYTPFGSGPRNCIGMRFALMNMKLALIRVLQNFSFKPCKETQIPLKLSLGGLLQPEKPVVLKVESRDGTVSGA
Cytochrome P450 2D6 (Homo sapiens), sequence (P10635 whole entry, looked up): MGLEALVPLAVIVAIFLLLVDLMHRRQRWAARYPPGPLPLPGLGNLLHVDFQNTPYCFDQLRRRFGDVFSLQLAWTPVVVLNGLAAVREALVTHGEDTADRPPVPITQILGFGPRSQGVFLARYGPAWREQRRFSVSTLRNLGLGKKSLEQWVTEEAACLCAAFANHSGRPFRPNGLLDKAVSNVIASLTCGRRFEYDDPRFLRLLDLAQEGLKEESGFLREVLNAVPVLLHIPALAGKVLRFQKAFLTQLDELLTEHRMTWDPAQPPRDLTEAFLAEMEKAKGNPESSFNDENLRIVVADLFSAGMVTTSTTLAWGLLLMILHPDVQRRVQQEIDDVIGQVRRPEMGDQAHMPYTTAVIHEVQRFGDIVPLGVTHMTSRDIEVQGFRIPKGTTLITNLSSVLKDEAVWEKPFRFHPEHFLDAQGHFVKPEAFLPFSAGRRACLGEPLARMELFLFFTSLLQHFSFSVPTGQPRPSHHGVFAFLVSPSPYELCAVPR
Cytochrome P450 2C9 (Homo sapiens), sequence (P11712 whole entry, looked up): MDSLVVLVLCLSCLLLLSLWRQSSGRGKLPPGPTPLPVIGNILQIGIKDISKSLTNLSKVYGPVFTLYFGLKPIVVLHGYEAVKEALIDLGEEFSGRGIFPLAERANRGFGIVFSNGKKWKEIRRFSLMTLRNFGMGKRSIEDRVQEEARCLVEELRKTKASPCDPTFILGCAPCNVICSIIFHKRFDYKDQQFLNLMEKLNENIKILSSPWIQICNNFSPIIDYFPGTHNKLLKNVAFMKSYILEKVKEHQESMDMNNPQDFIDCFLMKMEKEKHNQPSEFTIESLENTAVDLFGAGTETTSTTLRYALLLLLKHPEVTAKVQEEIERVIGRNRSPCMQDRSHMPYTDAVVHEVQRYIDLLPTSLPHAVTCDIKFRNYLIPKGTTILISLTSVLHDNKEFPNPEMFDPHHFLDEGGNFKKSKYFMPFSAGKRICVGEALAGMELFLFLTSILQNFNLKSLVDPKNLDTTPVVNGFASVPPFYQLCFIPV
Cytochrome P450 2C19 (Homo sapiens), sequence (P33261 whole entry, looked up): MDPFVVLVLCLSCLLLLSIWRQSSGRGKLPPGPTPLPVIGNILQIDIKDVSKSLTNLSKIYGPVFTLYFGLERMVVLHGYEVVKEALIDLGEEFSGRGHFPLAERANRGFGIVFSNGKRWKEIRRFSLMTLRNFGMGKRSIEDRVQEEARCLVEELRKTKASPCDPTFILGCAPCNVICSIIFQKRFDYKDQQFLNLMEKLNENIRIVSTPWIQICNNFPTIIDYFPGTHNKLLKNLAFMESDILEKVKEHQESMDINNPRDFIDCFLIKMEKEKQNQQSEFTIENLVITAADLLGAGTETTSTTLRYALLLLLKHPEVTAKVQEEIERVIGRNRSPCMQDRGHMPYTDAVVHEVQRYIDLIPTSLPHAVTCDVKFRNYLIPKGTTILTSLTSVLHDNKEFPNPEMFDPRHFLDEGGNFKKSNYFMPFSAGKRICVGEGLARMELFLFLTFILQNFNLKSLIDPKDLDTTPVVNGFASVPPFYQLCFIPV

O=S(=O)(CCc1ccccc1)c1ccccc1
inactive: Potency [1] | Potency [2] | Potency [3] | Potency [4] | Potency [5]

CC[C@H]1OC(c2ccccc2)[C@H](C)[C@H]2O[C@@H]2[C@@H]1C(=O)OC (some centres undefined)
inactive: Potency [1] | Potency [2] | Potency [3] | Potency [4] | Potency [5]

CCN1C(=NCC(C)C)N[C@@H](CCc2ccccc2)[C@H](C(=O)OC)[C@H]1C
inactive: Potency [1] | Potency [2] | Potency [3] | Potency [4] | Potency [5]

COc1ccc(COC(=O)NN=C2C[C@@H](O)[C@@H](O)[C@@H]3[C@H]4C(=O)N(C5CCCCC5)C(=O)[C@@H]4CC[C@@H]23)cc1
inactive: Potency [1] | Potency [2] | Potency [3] | Potency [4] | Potency [5]

COC(=O)N[C@@H](c1ccco1)C(C(C)=O)C(=O)OC (some centres undefined)
inactive: Potency [1] | Potency [2] | Potency [3] | Potency [4] | Potency [5]

COC(=O)[C@H](COC(C)(C)C)NC(=O)O[C@@H]1C(=O)c2cc(OC)ccc2O[C@H]1c1ccc(OC)c(Br)c1
inactive: Potency [1] | Potency [2] | Potency [3] | Potency [4] | Potency [5]

CC(C)[C@@H](OCc1ccccc1)[C@H](C)C=NO[C@H](C)c1cn([C@@H]2COC[C@@H]2O)nn1
inactive: Potency [1] | Potency [2] | Potency [3] | Potency [4] | Potency [5]

C=CCOC(=O)C1(C(NC(=O)OC)c2ccccc2)C(=O)Cc2ccccc21 (centres undefined)
inactive: Potency [1] | Potency [2] | Potency [3] | Potency [4] | Potency [5]

COc1ccc2c(c1)C(=O)[C@@H](OC(=O)NS(=O)(=O)c1ccc(F)cc1)[C@H](c1ccc(OC)c(Br)c1)O2
inactive: Potency [1] | Potency [2] | Potency [3] | Potency [4] | Potency [5]

COC1=C[C@H](C(=O)NCc2ccccn2)[C@H](C)[C@@H](c2ccccc2)CC1=O
inactive: Potency [1] | Potency [2] | Potency [3] | Potency [4] | Potency [5]

C=CCOC(=O)C(C(C)=O)[C@@H](NC(=O)OC)c1cccs1 (some centres undefined)
inactive: Potency [1] | Potency [2] | Potency [3] | Potency [4] | Potency [5]

CCCCC1=CC2=C(c3ccco3)C(=O)C(C)(OC(=O)c3ccc(OC)cc3)C(=O)C2=CN1CCc1ccccn1 (centres undefined)
inactive: Potency [1] | Potency [2] | Potency [3] | Potency [4] | Potency [5]

COc1ccc(COC(=O)NN=C2C[C@@H](O)[C@@H](O)[C@@H]3[C@H]4C(=O)N(Cc5ccccc5)C(=O)[C@@H]4CC[C@@H]23)cc1
inactive: Potency [1] | Potency [2] | Potency [3] | Potency [4] | Potency [5]

C=CC1=C2C=C(C3CC3)N(CCOC)C=C2C(=O)C(C)(OC(=O)c2ccco2)C1=O (centres undefined)
inactive: Potency [1] | Potency [2] | Potency [3] | Potency [4] | Potency [5]

COc1ccc2c(c1)c(CC(=O)NCc1ccc3c(c1)OCO3)c(C)n2C(=O)c1ccc(Cl)cc1
inactive: Potency [1] | Potency [2] | Potency [3] | Potency [4] | Potency [5]

C[C@H]1Cc2c(-c3ccccc3)nc3c(c2CO1)CN(C(=O)NCc1ccco1)CC3
inactive: activity, negative = inhibition [1] 0.465% [at 1.12 µM] | Potency [2] | Potency [3] | Potency [4] | Potency [5]

CCN1C(=O)N(S(=O)(=O)C(F)(F)F)C(c2ccccc2)C(C(=O)OC)=C1C (centres undefined)
inactive: Potency [1] | Potency [2] | Potency [3] | Potency [4] | Potency [5]

O=c1oc2ccccc2c2c1[C@H]1O[C@](c3ccsc3)(Cc3c1ccc1ccccc31)O2
inactive: Potency [1] | Potency [2] | Potency [3] | Potency [4] | Potency [5]

CC(=O)OC[C@H]1O[C@H](C#CC(C)(C)C)C=C[C@H]1OC(C)=O
inactive: Potency [1] | Potency [2] | Potency [3] | Potency [4] | Potency [5]

C[C@H]1Cc2c(-c3ccccc3)nc3c(c2CO1)CN(S(=O)(=O)c1ccc2c(c1)OCCN2C)CC3
inactive: activity, negative = inhibition [1] 0.591% [at 1.12 µM] | Potency [2] | Potency [3] | Potency [4] | Potency [5]

C=CCNC(=O)[C@H]1C=C(OC)C(=O)C[C@H]2c3ccccc3C[C@]12C
inactive: Potency [1] | Potency [2] | Potency [3] | Potency [4] | Potency [5]

COC(=O)CCC(=O)OC1(C)C(=O)C=C2C=C(C3CC3)N(CCc3c[nH]c4ccccc34)C=C2C1=O (centres undefined)
inactive: Potency [1] | Potency [2] | Potency [3] | Potency [4] | Potency [5]

COC(=O)N[C@H](CC(C)=O)c1ccccc1
inactive: Potency [1] | Potency [2] | Potency [3] | Potency [4] | Potency [5]

CCOC(=O)CN1C(=O)[C@]2(O[C@H](C)CC3=CCCC32)c2c(Br)cccc21 (some centres undefined)
inactive: Potency [1] | Potency [2] | Potency [3] | Potency [4] | Potency [5]

C=C(C(C)=O)C(O)c1cccc(OC)c1 (centres undefined)
inactive: Potency [1] | Potency [2] | Potency [3] | Potency [4] | Potency [5]

Cc1cc(O)cc(O)c1C(=O)OC1(C)C(=O)C=C2C=C(C=CC(=O)O)OC=C2C1=O (centres undefined)
inactive: Potency [1] | Potency [2] | Potency [3] | Potency [4] | Potency [5]

CC(=O)OC[C@H]1O[C@@H](ON=C2C[C@@H](O)[C@@H](O)[C@@H]3[C@H]4C(=O)N(C5CCCCC5)C(=O)[C@@H]4CC[C@@H]23)[C@H](OC(C)=O)[C@@H](OC(C)=O)[C@H]1OC(C)=O
inactive: Potency [1] | Potency [2] | Potency [3] | Potency [4] | Potency [5]

CC(C)CON=C1C[C@@H](O)[C@@H](O)[C@@H]2[C@H]3C(=O)N(c4ccc(F)cc4F)C(=O)[C@@H]3CC[C@H]12
inactive: Potency [1] | Potency [2] | Potency [3] | Potency [4] | Potency [5]

C=CC[C@@H]1C=CC(ON=C(C)CCC(=O)OC[C@H]2O[C@H](C#Cc3ccccc3)C=C[C@H]2Oc2ccc(C)cc2)[C@H](CO)O1 (some centres undefined)
inactive: Potency [1] | Potency [2] | Potency [6] | Potency [5]

COc1ccc(C(=O)CC(=O)c2c(O)cc(OC)cc2OC)cc1
active: Potency [9] 1260 nM | Potency [10] 398 nM
inactive: activity change, negative = inhibition [7] -6.49% [at 11.4 µM] | activity change, positive = activation [8] -41.2% [at 11.4 µM] | Potency [1] | Potency [2] | Potency [3] | Potency [4] | Potency [5]

COc1ccc2c(c1)C(=O)[C@H](OC(=O)Nc1cc(OC)c(OC)c(OC)c1)[C@@H](c1ccc(OC)c(Br)c1)O2
inactive: Potency [1] | Potency [2] | Potency [6] | Potency [5]

COc1ccc(C(=O)[C@]2(C)C=C(c3ccc(OC)cc3)[C@H](C)C2)cc1
inactive: Potency [1] | Potency [2] | Potency [6] | Potency [5]

COc1ccc2c(c1)O[C@@H](c1cccc(C(F)(F)F)c1)[C@H](OC(=O)Nc1ccc(OC(F)F)cc1)C2=O
inactive: Potency [1] | Potency [2] | Potency [6] | Potency [4] | Potency [5]

C[C@H]1COC(=O)[C@H](Cc2ccccc2)NC(=O)[C@@H](C)COC(=O)[C@H](Cc2ccccc2)NC1=O
inactive: activity change, positive = activation [8] -42.5% [at 11.4 µM] | Potency [1] | Potency [2] | Potency [3] | Potency [5]

COC(=O)C1(C(=O)OC)CC=CCc2ccccc2[C@H]1C[N+](=O)[O-]
inactive: Potency [1] | Potency [2] | Potency [6] | Potency [5]

CCN1C(=O)[C@@H]2[C@H]3[C@H](O)[C@H](O)CC(=NNC(=O)OCc4ccccc4)[C@@H]3CC[C@H]2C1=O
inactive: Potency [1] | Potency [2] | Potency [6] | Potency [4] | Potency [5]

Cc1ccc(S(=O)(=O)n2c3ccccc3c3nnc(C(=O)c4ccccc4)nc32)cc1
inactive: activity change, positive = activation [8] -61.8% [at 11.4 µM] | Potency [1] | Potency [2] | Potency [3] | Potency [4] | Potency [5]
active: Potency [11] 3980 nM

COc1ccc(C=CNC(=O)Cc2ccc(OC)c(OC)c2)cc1
inactive: Potency [1] | Potency [2] | Potency [6] | Potency [4] | Potency [5]

CC(CCN1CCCc2nc(C)c(C)cc21)=NO[C@@H](C)c1cc(-c2c(C)cc(C)cc2C)no1
inactive: Potency [1] | Potency [2] | Potency [6] | Potency [4] | Potency [5]

CC(C)OC(=O)[C@@H]1CC[C@H](C)[C@@H](CCC[C@@H]2CC=C[C@H](CC#N)O2)O1
inactive: Potency [1] | Potency [2] | Potency [6] | Potency [4] | Potency [5]

COc1ccc(-c2nc3c(c4c2C[C@H](c2ccccc2)OC4)CN(C(=O)C2CC2)CC3)c(C)c1
inactive: Potency [1] | Potency [2] | Potency [6] | Potency [4] | Potency [5]

CCN1C(=NCCc2ccccn2)NC(c2cccc(C(F)(F)F)c2)C(C(=O)OC)=C1C (centres undefined)
active: Potency [1] 533 nM | Potency [2] 301 nM
inactive: Potency [6] | Potency [5]

COCCN1C(=O)CC[C@@]23C1=NC(C(=O)OC)=C(C(=O)OC)[C@@H]2N(CC=C(C)C)c1ccccc13
inactive: Potency [1] | Potency [2] | Potency [6] | Potency [4] | Potency [5]

COc1ccc(COC(=O)NN=C2C[C@@H](O)[C@@H](O)[C@@H]3[C@H]4C(=O)N(C[C@@H]5CCCO5)C(=O)[C@@H]4CC[C@H]23)cc1
inactive: Potency [1] | Potency [2] | Potency [3] | Potency [4] | Potency [5]

COC(=O)C1(C(=O)OC)C[C@@H]2CON=C2[C@@H]1c1ccccc1
inactive: Potency [1] | Potency [2] | Potency [6] | Potency [5]

C=CCNC(=O)[C@H]1C=C(OC)C(=O)C[C@H](c2ccccc2)[C@H]1C
inactive: Potency [1] | Potency [2] | Potency [6] | Potency [4] | Potency [5]

COC1=C[C@H](C(=O)NCCNC(C)=O)[C@H](C)[C@@H](c2ccccc2)CC1=O
inactive: Potency [1] | Potency [2] | Potency [6] | Potency [5]

CC1(OC(=O)CCc2ccccc2)C(=O)C=C2C=C(c3ccsc3)OC=C2C1=O (centres undefined)
inactive: Potency [1] | Potency [2] | Potency [6] | Potency [4] | Potency [5]
